Measured values: PubChem BioAssay AID434973 (Sanford-Burnham Center for Chemical Genomics, 2010)
The campaign covered roughly 330,000 compounds. About 4,900 (1.5%) were called active.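 The calls were made as follows: active = inhibition above about 50% at the single test dose (limit read from the data); inactive = the rest.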 Many of the other results were omitted from the sample, so actives are more common in it than they were.

target: Sentrin-specific protease 7 (Homo sapiens) (UniProt Q9BQF6); test: SENP7 protease inhibitors, primary screen, biochemical, luminescence, uHTS (AID 434973); details: recombinant SENP7, Z-RLRGG-aminoluciferin luminescence, 40 min; at 5 µM; active compounds read high;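 also: plate controls were DMSO with enzyme for no effect and no enzyme buffer wells for full effect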

inhibition, inactive:
CCc1ccc(NC(=O)CN2C(=O)COc3ccc(S(=O)(=O)N4CCCC4)cc32)cc1 2.36%
O=C(COC(=O)c1ccncc1)c1ccccc1 -15%
COc1cc(C(=O)N2CCN(C)CC2)cc(OC)c1OC -4.77%
COc1cccc(/C=N\Nc2nncc(-c3ccccc3)n2)c1 24.7%
COc1cc(C2/C(=C(\O)c3ccc4c(c3)CC(C)O4)C(=O)C(=O)N2Cc2ccco2)ccc1O (configuration not stated) 2.43%
Cc1ccc(NC(=O)Nc2nnc(-c3ccncc3)s2)cc1 -3.06%
Cc1cc(C)cc(NC(=O)N2CCCCCCC2)c1 0.706%
Cc1ccc(C)c(C(=O)N2CCC(n3nccc3NC(=O)C3CC3)CC2)c1 0.772%
CSC1=N/C(=C\C=C\c2cccs2)C(=O)S1 43.7%
COc1ccc(/C(C)=N/N2CCOCC2)c(O)c1 9.39%
CN(C)CCCN(C(=O)c1ccc(S(=O)(=O)N2CCCCCC2)cc1)c1nc2cc3c(cc2s1)OCCO3 4.88%
CN(C)C(=O)Cn1c(=O)n(S(=O)(=O)c2ccccc2)c2ccccc21 2.64%
COc1ccc(C(=O)n2nc(C)c(Br)c2C)cc1OC 0.64%
CCOCCCNC(=S)N1CCC(NC(=O)C2CCCCC2)CC1 -2.06%
Cn1cccc1C(=O)OCC(=O)NCCc1ccccc1 -5.93%
O=C(Cn1cnc2ccccc2c1=O)NNC(=O)c1ccccc1F -11%
Cc1ccc(C(=O)NCC(=O)O)s1 -11.9%
Cc1nc2ccc(C(=O)N/N=C/c3ccc(O)cc3)cc2[nH]1 0.319%
Cc1cccc(C)c1Nc1nnc(SCC(=O)Nc2sccc2C#N)s1 8.73%
COc1cc(NC(=O)c2cccs2)ccc1NC(=O)c1ccccc1Cl -1.86%
Cc1ccc(SCC(=O)Nc2ncc(C)s2)cc1 -2.81%
CC(C)CCOc1ccc(C(=O)C[N+]2(C)CCOCC2)cc1 0.789%
CN(C)c1nnnn1-c1ccc(Cl)cc1 -4.93%
NC1=NN(c2cccc(C(=O)O)c2)C(=O)C1 5.47%
CC(NC(=O)COC(=O)c1ccc2ccccc2n1)c1ccccc1 (configuration not stated) -1.7%
CC1CN(C(=S)SCC(=O)c2ccccc2)CC(C)O1 (configuration not stated) 1.97%
CSc1nnc2ccc(-c3ccc(C)cc3)nn12 -16.3%
CN(C)c1ccc(-c2nnc(-c3cccnc3)o2)cc1 8.14%
Cc1ccc(C(=O)N(CC(=O)NC2CCCC2)c2ccc(F)cc2)s1 -4.07%
CN(C)c1cccc(C(=O)N2CCC(n3nccc3NC(=O)C3CCOC3)CC2)c1 (configuration not stated) 9.95%
CC(=O)Nc1ccc(S(=O)(=O)NCC2CCC(C(=O)NCCc3ccccc3)CC2)cc1 (configuration not stated) 2.3%
COc1cc2ccccc2cc1C(=O)Nc1ccncc1 7.87%
COc1ccc(C2C(C(C)=O)=C(O)C(=O)N2CCc2c[nH]c3ccccc23)cc1 (configuration not stated) 0.562%
CSc1cccc(NC(=O)CSc2ccccc2)c1 4.87%
Cc1cccc(NC(=O)c2cccnc2Cl)n1 5.58%
O=C(COc1cccc(Cl)c1)NCc1ccccc1 -0.414%
O=C(COC(=O)c1cccnc1Cl)NC(=O)NC1CCCCC1 -2.4%
CCCC(=O)N(CCN1CCOCC1)c1nc2ccc(OCC)cc2s1 28.1%
COC(=O)C1=C(C)NC(=O)/C1=C/c1ccc(CNS(=O)(=O)c2ccc(C)cc2)o1 -2.86%
CC[N+]1(CC)CC2=Cc3ccccc3CC2C1 (configuration not stated) 5.4%
CCOc1ccc(N2C(=O)/C(=C/c3ccc(C)o3)N(C)C2=S)cc1 6.54%
CC1CCc2sc3nc(N4CCN(CCO)CC4)n4ncnc4c3c2C1 (configuration not stated) -6.6%
O=C(Cn1c(COc2ccccc2)nc2ccccc21)Nc1cc(Cl)c(Cl)cc1Cl -0.0494%
CCC1(CC)NC(=O)N(CC(=O)OCC(=O)Nc2ccc(C(F)(F)F)cc2)C1=O -0.704%
COc1ccc(CC(=O)OC(C)C(=O)Nc2ccc(S(N)(=O)=O)cc2)cc1 (configuration not stated) 0.778%
COc1cc(SC)ccc1C(=O)NNC(=O)C1COc2ccccc2O1 (configuration not stated) 5.69%
Cc1nn(-c2ccccc2)c2c1c(C)c(CCC(=O)NCC1CCCO1)c(=O)n2C (configuration not stated) -0.922%
COc1ccc([N+](=O)[O-])cc1NC(=O)c1ccc(N(Cc2ccccc2C)S(C)(=O)=O)cc1 2.86%
Cc1csc(NC(=O)c2ccc(C)s2)n1 0.528%
O=C1CC(Cc2ccccc2)C(=O)N1c1ccc(Cl)cn1 (configuration not stated) -5.29%
CC1(C)CC(=O)C(C=NCCN2CCN(C(=S)Nc3cccc(Cl)c3)CC2)=C(O)C1 -11.9%
CC(C)c1c(O)nc(SCCOc2ccc(Cl)cc2)[nH]c1=O 8.54%
COc1ccc(CNC(=O)COC(=O)c2c(C)nn(-c3ccccc3)c2C)cc1OC 4.03%
CNC(=O)c1sc(NCc2ccccc2OC)nc1C 6.9%
CCc1noc(C)c1C(=O)Nc1nc(-c2ccccc2)cs1 0.582%
CC(Oc1ccc(F)cc1F)C(=O)/C=C/N(C)C (configuration not stated) 11.5%
Clc1ccccc1SCc1nc2ccccc2[nH]1 35.5%
O=S(=O)(c1cccc(-c2nnc(SC(F)F)n2-c2ccccc2)c1)N1CCCCC1 1.56%
COc1ccc(C(=O)COC(=O)Cn2cnc3c2c(=O)n(C)c(=O)n3C)c(OC)c1 -3.24%
Cc1nnc2n1N=C(c1ccccc1)CS2 -0.787%
CCN(CC(=O)Nc1ccc(NC(C)=O)cc1)C(=O)CSC(=S)N1CCCC1 -7.39%
O=C(Nc1cc2ccccc2oc1=O)C1CCCCC1 0.223%
O=C(Oc1ccccc1)Oc1ccc2c(c1)oc(=O)c1ccccc12 11.6%
O=C(OCc1ccc([N+](=O)[O-])cc1)C1CC(=O)N(Cc2ccccc2Cl)C1 (configuration not stated) 2.69%
COC(=O)C(=Nc1ccccc1)/C(C(=O)C(=O)N(C)c1ccccc1)=C(\O)c1ccc(Cl)cc1 -1.49%
Cc1ccc(/C(N)=N/OC(=O)COc2ccc(Cl)c(C)c2)cc1 -1.43%
N/C(=N\OC(=O)c1cc(-c2ccccc2)nc2ccccc12)c1ccncc1 -11.9%
CCOc1cc(/C=C/C(=O)OCC(=O)NCCN2C(=O)CSC2=O)ccc1OCC(C)C 4.69%
Cc1ccc2[nH]cc(CCNC(=O)C3CCCCC3)c2c1 5.37%
CCN1CCN(C(C(=O)NC2CCCC2)c2cc3c(cc2[N+](=O)[O-])OCO3)CC1 (configuration not stated) -3.92%
Cn1c(CCN2CCCCCC2)nc2cc(NC(=O)Nc3ccccc3)ccc21 10%
Cc1cccc(C(=O)OCC(=O)Nc2ccc(F)cc2)c1 -5.6%
CS(=O)(=O)n1nc(-c2ccco2)nc1N 3.45%
O=C(Nc1cc(=O)[nH]c2ncnn12)c1ccccc1Cl 10.9%
Cc1ccnc(NC(=O)Cn2ccc([N+](=O)[O-])n2)c1 10%
NC(=O)c1ccc(Nc2ccc3nonc3c2[N+](=O)[O-])cc1 -0.507%
O=C(c1ccc(F)cc1)n1cc(C(=S)N2CCOCC2)c2ccccc21 -1.66%
O=C1CN(C(=O)COC(=O)/C=C/c2ccc(F)cc2)c2ccccc2N1 -6.02%

inhibition, active:
COc1cc(SC)ccc1C(=O)Nc1nc(C)cs1 101%
O=C(Nc1cccc([N+](=O)[O-])c1)c1ccc2c(c1)OCO2 66.9%
CCOc1ccc(C(=O)Nc2cccc(SC)c2)cc1 88.7%
CC[N+](C)(CC)CCC[n+]1c(-c2ccccc2)c2cc(N)ccc2c2ccc(N)cc21 96.3%
O=C1C(=O)N(CCCN2CCOCC2)C(c2ccc([N+](=O)[O-])cc2)/C1=C(\O)c1ccc2c(c1)OCCO2 (configuration not stated) 56.5%
COc1cccc(C(=O)Nc2nc3ccc(S(C)(=O)=O)cc3s2)c1 91.1%
Cc1c(C(=O)Nc2ccccn2)oc2ccc(Br)cc12 65.6%
Cc1ccc(-c2cn3cc(C)ccc3n2)cc1 86.5%
O=C1/C(=C/c2cccs2)CCC1C1CCCC1 (configuration not stated) 70%
CC(OC(=O)c1ccc2ccccc2n1)C(=O)c1ccccc1 (configuration not stated) 55.8%
CCSc1nnc(NC(=O)c2ccc(C)cc2)s1 52.7%
COc1cccc2sc(Nc3nc(C)c(C(C)=O)s3)nc12 69.1%
C/C(=N\NC(=O)c1ccc(C)cc1)C1C(=O)c2ccccc2C1=O 77.1%
FC(F)(F)c1ccnc(Oc2ccc(C3=NCCS3)cc2)c1 67.2%
O=C(Nc1ccccc1)c1ccc2c(c1)OCCCO2 90.7%
CCC(=O)Nc1ccc(C(=O)Nc2cccc(OC)c2)cc1 56.2%
CCOc1ccc(N/C=C/C(=O)c2ccccc2)cc1 99.3%
Cc1nonc1C(=O)N/N=C/c1ccc(O)cc1 98.8%
O=C(NCc1ccccn1)c1c(O)c2c([nH]c1=O)CCCC2 53.8%
